From article PMC7862700, “An all-to-all approach to the identification of sequence-specific readers for epigenetic DNA modifications on cytosine”

Columns and labels:
Test in all cases: DAPPL (digital affinity profiling via proximity ligation, sequencing); 10 mM Tris-HCl pH 7.5, 50 mM NaCl, 1 mM DTT, 4% glycerol, room temperature, 30 min; GST-TFs on glutathione beads, 16-mer random dsDNA library, 0.1% formaldehyde crosslink after washing; high values mean tight binding
FEV = molecular target: T1, FEV (Homo sapiens, UniProt Q99581 1-238); details: protein: recombinant; tags: N-terminal GST; dsDNA, one strand shown
T1 sequence: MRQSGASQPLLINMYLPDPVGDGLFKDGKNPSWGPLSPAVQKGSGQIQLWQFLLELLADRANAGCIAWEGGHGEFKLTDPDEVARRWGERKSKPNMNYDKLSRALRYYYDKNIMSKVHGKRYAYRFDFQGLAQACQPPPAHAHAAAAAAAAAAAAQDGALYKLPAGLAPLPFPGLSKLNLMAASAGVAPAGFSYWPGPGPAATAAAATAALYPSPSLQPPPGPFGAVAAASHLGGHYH
Outline: (§1)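 Yeast served to express human transcription factors as GST fusions, which were then captured on glutathione beads and labelled with DNA barcodes. Pooled with a tag-only sample, they were incubated with 200 nmole of a 16-mer random double-stranded DNA library for 30 min at room temperature in Tris/NaCl/DTT/glycerol buffer, washed, crosslinked with 0.1% formaldehyde, ligated by proximity, amplified by PCR and sequenced. Dividing each hexamer's read frequency for a factor by its frequency for the tag-only sample gives the binding signal.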

ETV5 = ETV5 (Homo sapiens, UniProt P41161 1-510); details: protein: recombinant; tags: N-terminal GST; dsDNA, one strand shown
Chain of ETV5 (P41161 whole entry): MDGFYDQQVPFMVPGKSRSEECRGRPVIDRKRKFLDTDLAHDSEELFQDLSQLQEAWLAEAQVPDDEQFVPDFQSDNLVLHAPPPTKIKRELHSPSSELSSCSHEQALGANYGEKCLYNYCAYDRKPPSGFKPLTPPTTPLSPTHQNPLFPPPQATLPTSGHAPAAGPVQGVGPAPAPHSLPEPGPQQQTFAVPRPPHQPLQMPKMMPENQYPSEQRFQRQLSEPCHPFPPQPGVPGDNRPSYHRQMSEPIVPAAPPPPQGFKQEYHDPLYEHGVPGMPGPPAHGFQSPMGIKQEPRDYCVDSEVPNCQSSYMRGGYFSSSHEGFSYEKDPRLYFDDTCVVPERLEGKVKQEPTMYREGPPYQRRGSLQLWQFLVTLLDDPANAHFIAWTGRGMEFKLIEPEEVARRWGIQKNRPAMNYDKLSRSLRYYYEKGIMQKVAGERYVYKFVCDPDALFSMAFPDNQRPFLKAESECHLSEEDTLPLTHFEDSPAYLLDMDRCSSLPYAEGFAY
Outline: as §1

HSF1 = HSF1 (Homo sapiens, UniProt Q00613 1-529); details: protein: recombinant; tags: N-terminal GST; chain copies: 3; dsDNA, one strand shown
Chain of HSF1 (Q00613 whole entry): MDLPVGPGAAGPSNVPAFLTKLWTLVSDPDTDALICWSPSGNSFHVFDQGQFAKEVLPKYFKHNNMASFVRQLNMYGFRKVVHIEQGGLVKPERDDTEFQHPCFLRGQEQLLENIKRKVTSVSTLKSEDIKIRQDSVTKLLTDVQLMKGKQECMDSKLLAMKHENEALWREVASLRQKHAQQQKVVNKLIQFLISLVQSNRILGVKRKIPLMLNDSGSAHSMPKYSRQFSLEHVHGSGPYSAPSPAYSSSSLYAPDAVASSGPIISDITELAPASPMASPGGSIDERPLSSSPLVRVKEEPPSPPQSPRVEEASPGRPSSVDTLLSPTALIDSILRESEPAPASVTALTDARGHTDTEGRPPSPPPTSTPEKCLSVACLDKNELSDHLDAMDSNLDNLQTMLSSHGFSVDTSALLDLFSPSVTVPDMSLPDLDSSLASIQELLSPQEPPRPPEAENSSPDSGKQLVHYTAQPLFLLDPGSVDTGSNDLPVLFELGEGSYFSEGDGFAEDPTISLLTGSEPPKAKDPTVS
Outline: as §1

SPIC = molecular target: T2, SPIC (Homo sapiens, UniProt Q8N5J4 1-248); details: protein: recombinant; tags: N-terminal GST; dsDNA, one strand shown
T2 sequence: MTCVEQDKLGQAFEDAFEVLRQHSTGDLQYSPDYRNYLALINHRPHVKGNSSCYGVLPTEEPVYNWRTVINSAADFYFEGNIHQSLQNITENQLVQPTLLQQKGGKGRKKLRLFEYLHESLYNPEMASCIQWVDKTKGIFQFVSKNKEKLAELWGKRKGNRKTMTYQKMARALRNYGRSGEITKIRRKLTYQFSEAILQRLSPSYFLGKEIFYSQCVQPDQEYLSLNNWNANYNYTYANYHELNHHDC
Outline: as §1

ELF4 = ELF4 (Homo sapiens, UniProt Q99607 1-663); details: protein: recombinant; tags: N-terminal GST; dsDNA, one strand shown
Chain of ELF4 (Q99607 whole entry): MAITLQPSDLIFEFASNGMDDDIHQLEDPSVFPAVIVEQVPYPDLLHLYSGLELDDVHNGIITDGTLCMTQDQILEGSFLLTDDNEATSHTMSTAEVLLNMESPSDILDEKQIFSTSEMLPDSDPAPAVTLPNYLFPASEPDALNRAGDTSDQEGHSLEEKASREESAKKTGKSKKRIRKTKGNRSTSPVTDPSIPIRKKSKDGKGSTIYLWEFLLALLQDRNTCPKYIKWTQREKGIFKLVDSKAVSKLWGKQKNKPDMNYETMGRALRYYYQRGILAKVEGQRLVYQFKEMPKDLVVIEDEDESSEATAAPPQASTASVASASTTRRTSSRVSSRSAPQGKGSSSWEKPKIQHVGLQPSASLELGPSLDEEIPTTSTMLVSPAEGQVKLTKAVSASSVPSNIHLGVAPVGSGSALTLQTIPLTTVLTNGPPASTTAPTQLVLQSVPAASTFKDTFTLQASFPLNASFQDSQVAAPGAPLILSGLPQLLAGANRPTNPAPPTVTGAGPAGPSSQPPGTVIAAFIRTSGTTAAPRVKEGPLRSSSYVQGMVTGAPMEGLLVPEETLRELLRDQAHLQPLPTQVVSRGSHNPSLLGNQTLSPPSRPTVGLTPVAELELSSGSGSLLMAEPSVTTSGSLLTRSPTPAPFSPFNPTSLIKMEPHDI
Outline: as §1

ELK4 = molecular target: T3, ELK4 (Homo sapiens, UniProt P28324-2 1-405); details: protein: recombinant; tags: N-terminal GST; dsDNA, one strand shown
T3 sequence: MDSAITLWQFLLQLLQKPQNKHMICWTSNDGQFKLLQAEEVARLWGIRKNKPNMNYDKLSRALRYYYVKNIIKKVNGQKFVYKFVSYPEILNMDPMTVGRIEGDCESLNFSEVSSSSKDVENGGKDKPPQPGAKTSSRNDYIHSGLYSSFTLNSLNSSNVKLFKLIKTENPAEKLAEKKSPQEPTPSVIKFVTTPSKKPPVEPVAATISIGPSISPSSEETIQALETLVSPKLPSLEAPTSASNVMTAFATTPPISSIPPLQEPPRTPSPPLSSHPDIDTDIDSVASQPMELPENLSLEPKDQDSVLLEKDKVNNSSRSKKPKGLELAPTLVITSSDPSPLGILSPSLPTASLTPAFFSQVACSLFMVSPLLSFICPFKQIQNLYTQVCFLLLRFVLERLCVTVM
Outline: as §1

ETV2 = molecular target: T4, ETV2 (Homo sapiens, UniProt O00321 1-342); details: protein: recombinant; tags: N-terminal GST; dsDNA, one strand shown
T4 sequence: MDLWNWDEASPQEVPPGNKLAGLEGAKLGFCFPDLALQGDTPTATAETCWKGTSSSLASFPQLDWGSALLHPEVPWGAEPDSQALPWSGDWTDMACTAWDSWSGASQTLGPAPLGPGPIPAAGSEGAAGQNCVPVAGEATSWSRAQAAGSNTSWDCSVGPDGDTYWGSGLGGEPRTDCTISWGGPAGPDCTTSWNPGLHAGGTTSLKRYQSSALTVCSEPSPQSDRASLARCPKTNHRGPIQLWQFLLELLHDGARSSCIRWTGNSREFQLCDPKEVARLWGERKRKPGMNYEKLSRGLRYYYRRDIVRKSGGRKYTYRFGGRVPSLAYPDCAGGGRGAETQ
Outline: as §1

ELF3 = molecular target: T5, ELF3 (Homo sapiens, UniProt P78545 1-371); details: protein: recombinant; tags: N-terminal GST; dsDNA, one strand shown
T5 sequence: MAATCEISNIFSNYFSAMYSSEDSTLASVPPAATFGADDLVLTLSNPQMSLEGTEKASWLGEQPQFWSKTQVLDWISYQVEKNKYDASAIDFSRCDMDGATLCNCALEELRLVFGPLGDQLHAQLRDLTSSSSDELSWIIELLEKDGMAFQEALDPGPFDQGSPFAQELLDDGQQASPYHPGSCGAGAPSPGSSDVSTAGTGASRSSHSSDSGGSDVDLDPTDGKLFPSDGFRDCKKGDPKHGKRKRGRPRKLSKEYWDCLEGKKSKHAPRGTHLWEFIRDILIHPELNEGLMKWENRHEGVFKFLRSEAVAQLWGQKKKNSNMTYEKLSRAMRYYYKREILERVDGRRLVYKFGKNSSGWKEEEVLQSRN
Outline: as §1

CRX = CRX (Homo sapiens, UniProt O43186 1-299); details: protein: recombinant; tags: N-terminal GST; dsDNA, one strand shown
Chain of CRX (O43186 whole entry): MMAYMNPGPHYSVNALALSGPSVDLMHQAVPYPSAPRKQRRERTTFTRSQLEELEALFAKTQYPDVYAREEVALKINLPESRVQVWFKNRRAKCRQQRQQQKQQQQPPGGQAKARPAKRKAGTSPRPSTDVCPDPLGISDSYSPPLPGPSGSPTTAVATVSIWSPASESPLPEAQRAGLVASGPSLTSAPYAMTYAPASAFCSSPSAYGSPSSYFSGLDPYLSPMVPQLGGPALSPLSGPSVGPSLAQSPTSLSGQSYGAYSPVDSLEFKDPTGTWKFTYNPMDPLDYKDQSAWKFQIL
Outline: as §1

ETV1 = ETV1 (Homo sapiens, UniProt P50549 1-477); details: protein: recombinant; tags: N-terminal GST; dsDNA, one strand shown
Chain of ETV1 (P50549 whole entry): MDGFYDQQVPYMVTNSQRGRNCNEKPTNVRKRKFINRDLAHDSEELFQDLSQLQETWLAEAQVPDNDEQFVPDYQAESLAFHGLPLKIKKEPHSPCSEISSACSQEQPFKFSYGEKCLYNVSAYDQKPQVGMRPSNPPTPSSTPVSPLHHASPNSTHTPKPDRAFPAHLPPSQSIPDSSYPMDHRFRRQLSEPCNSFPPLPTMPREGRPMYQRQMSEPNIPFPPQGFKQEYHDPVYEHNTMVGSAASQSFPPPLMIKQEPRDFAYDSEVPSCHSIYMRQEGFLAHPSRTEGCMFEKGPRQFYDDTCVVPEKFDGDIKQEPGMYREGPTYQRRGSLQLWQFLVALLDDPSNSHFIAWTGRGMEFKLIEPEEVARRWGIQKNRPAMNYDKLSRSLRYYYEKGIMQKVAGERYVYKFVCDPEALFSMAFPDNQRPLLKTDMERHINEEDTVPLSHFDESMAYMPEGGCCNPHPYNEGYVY
Outline: as §1

ERF = molecular target: T6, ERF (Homo sapiens, UniProt P50548 1-548); details: protein: recombinant; tags: N-terminal GST; dsDNA, one strand shown
T6 sequence: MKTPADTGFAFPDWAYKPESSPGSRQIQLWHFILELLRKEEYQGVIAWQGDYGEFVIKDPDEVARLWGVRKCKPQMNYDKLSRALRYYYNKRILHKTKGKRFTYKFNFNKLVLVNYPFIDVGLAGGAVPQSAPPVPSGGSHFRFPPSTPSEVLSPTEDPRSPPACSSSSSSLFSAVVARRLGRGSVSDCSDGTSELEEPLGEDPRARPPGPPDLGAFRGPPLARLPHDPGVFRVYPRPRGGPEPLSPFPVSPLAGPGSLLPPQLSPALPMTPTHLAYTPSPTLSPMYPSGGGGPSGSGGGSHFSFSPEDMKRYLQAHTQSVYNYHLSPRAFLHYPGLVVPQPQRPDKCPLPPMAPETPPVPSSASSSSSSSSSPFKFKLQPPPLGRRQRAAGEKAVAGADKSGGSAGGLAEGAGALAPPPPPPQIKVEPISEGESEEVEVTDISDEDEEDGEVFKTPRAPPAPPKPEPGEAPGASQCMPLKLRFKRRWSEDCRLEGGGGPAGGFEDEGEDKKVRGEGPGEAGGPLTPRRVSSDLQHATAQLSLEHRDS
Outline: as §1

ETV3L = molecular target: T7, ETV3L (Homo sapiens, UniProt Q6ZN32 1-361); details: protein: recombinant; tags: N-terminal GST; dsDNA, one strand shown
T7 sequence: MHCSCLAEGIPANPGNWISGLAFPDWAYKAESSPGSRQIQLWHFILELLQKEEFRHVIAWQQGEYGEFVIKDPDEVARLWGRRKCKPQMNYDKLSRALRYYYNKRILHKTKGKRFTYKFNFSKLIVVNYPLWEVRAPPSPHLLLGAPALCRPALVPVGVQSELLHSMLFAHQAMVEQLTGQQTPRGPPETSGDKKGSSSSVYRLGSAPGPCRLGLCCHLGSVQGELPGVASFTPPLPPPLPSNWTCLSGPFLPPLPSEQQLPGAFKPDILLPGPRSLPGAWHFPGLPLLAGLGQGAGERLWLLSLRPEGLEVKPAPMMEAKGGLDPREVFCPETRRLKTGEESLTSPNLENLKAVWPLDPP
Outline: as §1

ETS2 = molecular target: T8, ETS2 (Homo sapiens, UniProt P15036 1-469); details: protein: recombinant; tags: N-terminal GST; dsDNA, one strand shown
T8 sequence: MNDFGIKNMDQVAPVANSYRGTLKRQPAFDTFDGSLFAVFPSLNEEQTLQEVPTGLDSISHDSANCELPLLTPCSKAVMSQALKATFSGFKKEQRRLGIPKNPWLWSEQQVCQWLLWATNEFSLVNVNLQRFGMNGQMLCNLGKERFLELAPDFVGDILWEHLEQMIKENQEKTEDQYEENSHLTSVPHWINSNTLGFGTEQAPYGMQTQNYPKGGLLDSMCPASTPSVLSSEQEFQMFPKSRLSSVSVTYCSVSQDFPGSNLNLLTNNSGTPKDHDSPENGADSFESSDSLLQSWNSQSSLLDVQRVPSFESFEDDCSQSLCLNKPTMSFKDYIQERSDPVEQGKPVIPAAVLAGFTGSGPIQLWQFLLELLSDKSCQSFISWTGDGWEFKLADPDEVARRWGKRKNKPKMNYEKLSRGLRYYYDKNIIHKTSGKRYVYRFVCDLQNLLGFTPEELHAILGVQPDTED
Outline: as §1

SPDEF = molecular target: T9, SPDEF (Homo sapiens, UniProt O95238 1-335); details: protein: recombinant; tags: N-terminal GST; dsDNA, one strand shown
T9 sequence: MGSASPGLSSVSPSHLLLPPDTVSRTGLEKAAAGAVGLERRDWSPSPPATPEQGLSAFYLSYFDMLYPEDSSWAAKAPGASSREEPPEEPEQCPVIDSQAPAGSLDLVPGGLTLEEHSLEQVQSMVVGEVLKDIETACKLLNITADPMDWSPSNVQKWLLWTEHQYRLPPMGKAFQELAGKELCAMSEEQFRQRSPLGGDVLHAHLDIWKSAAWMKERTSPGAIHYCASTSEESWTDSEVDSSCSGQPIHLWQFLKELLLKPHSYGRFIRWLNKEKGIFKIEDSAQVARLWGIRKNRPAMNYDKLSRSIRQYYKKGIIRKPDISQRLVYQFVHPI
Outline: as §1

ETV7 = molecular target: T10, ETV7 (Homo sapiens, UniProt Q9Y603 1-341); details: protein: recombinant; tags: N-terminal GST; dsDNA, one strand shown
T10 sequence: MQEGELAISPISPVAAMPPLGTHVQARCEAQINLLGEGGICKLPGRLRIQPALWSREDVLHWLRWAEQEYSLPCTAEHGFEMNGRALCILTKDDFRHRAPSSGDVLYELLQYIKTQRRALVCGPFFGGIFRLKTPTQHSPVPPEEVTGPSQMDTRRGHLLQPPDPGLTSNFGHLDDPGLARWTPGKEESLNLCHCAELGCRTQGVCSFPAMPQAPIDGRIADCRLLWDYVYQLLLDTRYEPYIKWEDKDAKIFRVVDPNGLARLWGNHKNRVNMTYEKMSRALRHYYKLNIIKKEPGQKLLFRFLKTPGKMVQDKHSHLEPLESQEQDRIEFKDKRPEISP
Outline: as §1

ELF5 = molecular target: T11, ELF5 (Homo sapiens, UniProt Q9UKW6-2 1-255); details: protein: recombinant; tags: N-terminal GST; dsDNA, one strand shown
T11 sequence: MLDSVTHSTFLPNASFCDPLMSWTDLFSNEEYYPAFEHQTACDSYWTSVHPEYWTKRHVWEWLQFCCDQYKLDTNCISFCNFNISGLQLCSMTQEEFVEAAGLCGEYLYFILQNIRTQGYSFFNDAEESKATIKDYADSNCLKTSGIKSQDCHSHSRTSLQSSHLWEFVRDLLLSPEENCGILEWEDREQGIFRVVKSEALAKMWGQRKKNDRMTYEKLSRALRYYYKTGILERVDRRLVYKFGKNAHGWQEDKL
Outline: as §1

ETV3 = molecular target: T12, ETV3 (Homo sapiens, UniProt P41162-2 1-143); details: protein: recombinant; tags: N-terminal GST; dsDNA, one strand shown
T12 sequence: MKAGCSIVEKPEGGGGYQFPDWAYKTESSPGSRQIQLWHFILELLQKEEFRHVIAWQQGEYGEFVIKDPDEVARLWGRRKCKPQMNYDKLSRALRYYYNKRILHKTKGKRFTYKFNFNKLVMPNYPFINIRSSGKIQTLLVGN
Outline: as §1

ETV6 = ETV6 (Homo sapiens, UniProt P41212 1-452); details: protein: recombinant; tags: N-terminal GST; dsDNA, one strand shown
Chain of ETV6 (P41212 whole entry): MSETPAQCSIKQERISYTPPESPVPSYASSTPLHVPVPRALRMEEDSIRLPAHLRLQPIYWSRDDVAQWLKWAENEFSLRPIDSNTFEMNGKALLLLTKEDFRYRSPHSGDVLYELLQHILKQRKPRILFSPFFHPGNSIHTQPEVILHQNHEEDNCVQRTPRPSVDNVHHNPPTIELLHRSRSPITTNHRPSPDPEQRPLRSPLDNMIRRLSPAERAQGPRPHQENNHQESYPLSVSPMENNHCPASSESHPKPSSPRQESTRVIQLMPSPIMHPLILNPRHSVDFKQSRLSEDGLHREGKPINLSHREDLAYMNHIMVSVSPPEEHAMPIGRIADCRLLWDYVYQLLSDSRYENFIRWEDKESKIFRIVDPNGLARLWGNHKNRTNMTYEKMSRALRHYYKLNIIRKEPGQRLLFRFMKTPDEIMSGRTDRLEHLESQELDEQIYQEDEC
Outline: as §1

## TGTCCT
FEV
  binding signal: 1.45 fold enrichment (6-mer frequency, TF over GST control)
ETV5
  binding signal: 1.56 fold enrichment (6-mer frequency, TF over GST control)
HSF1
  binding signal: 1.06 fold enrichment (6-mer frequency, TF over GST control)
SPIC
  binding signal: 1.53 fold enrichment (6-mer frequency, TF over GST control)
ELF4
  binding signal: 1.4 fold enrichment (6-mer frequency, TF over GST control)
ELK4
  binding signal: 1.28 fold enrichment (6-mer frequency, TF over GST control)
ETV2
  binding signal: 1.67 fold enrichment (6-mer frequency, TF over GST control)
ELF3
  binding signal: 1.46 fold enrichment (6-mer frequency, TF over GST control)
CRX
  binding signal: 1.12 fold enrichment (6-mer frequency, TF over GST control)
ETV1
  binding signal: 1.55 fold enrichment (6-mer frequency, TF over GST control)
ERF
  binding signal: 1.5 fold enrichment (6-mer frequency, TF over GST control)
ETV3L
  binding signal: 1.58 fold enrichment (6-mer frequency, TF over GST control)
ETS2
  binding signal: 1.47 fold enrichment (6-mer frequency, TF over GST control)
SPDEF
  binding signal: 1.79 fold enrichment (6-mer frequency, TF over GST control)
ETV7
  binding signal: 1.4 fold enrichment (6-mer frequency, TF over GST control)
ELF5
  binding signal: 1.7 fold enrichment (6-mer frequency, TF over GST control)
ETV3
  binding signal: 1.47 fold enrichment (6-mer frequency, TF over GST control)
ETV6
  binding signal: 1.25 fold enrichment (6-mer frequency, TF over GST control)
